ELG1 genotoxic = qHTS screen for small molecules that induce genotoxicity in human embryonic kidney (HEK293T) cells expressing luciferase-tagged ELG1; HEK293T ELG1-luciferase reporter, luminescence, 16 h; Potency, µM (top dose mostly 46 µM), without a hit: at the top dose activity change, positive = activation, hits mostly activators; actives 1.3% (n = 330,000); also: % of control where 0% means no effect; nearly all actives have a fitted effect of over 60% in size
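Luminescence read-out: rising ELG1-luciferase signal, reflecting elevated ELG1 protein under genetic stress, flags genotoxic compounds. Cells were treated for 16 hr at 37 °C before ONE-Glo detection.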
p53 reactivator = qHTS assay for re-activators of p53 using a Luc reporter | H1299 p53-A138V BP100-luciferase reporter, luminescence, 24 h | AID 504706, 2011 | actives 0.063% (n = 320,000) | Potency, µM (series often up to 92.2 µM), without a hit: at the top dose activity change, positive = activation, hits mostly activators; also: % of control where 0% means no effect; nearly all actives have a fitted effect of over 45% in size
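H1299 (p53-null), stable ts p53-A138V + BP100-Luc; 1000 cells/well, Opti-MEM/10% FBS; cpd 4 pt, 1:5; 24 h, 37 deg C, 5% CO2; detection reagent 10 min RT; luminescence.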
Rab9 prom act = qHTS Assay for Rab9 Promoter Activators; Huh7 Rab9 promoter-luciferase reporter, luminescence, 24 h; Potency, µM (series often up to 9.22 µM), for inactives: top-dose activation, negative = inhibition, actives largely listed as activators; actives 2.8% (n = 320,000); also: % of control where 0% means no effect; nearly all actives have a fitted effect of over 60% in size
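Cell-based reporter: Huh7 stable for Rab9 promoter-driven luciferase, plated in reduced-serum medium with 10% FBS at 1500 cells/well, compound-treated 24 h at 37 °C, luminescence read after 10 min reagent.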
NPC1 prom act = qHTS Assay for NPC1 Promoter Activators | AID 485313, 2010 | Potency, µM (doses to about 9.22 µM), inactives show top-dose activation, actives largely listed as activators | Huh7 NPC1 promoter luciferase reporter, 24 h | actives 2.4% (n = 320,000); also: % of control where 0% means no effect; nearly all actives have a fitted effect of over 60% in size
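Luminescence from an NPC1 promoter-driven luciferase reporter in stably transfected Huh7 cells was measured after 24 h compound treatment at 37 °C, followed by 10 min ambient incubation with luciferase detection reagent.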
FLuc modulator = qHTS profiling assay for firefly luciferase inhibitor/activator using purifed enzyme and Km concentrations of substrates (counterscreen for miR-21 project) | purified FLuc, Km substrates, luminescence inhibition | actives 6.9% (n = 360,000) | Potency, µM (top dose mostly 57.5 µM), for inactives: at the highest dose activity change, negative = inhibition, actives largely listed as inhibitors | Luciferin 4-monooxygenase (Photinus pyralis), P08659;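 also: plate controls were vehicle for no effect and reference inhibitor for full effect; nearly all actives have a fitted effect of over 55% in size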
Target sequence (P08659 whole entry, looked up): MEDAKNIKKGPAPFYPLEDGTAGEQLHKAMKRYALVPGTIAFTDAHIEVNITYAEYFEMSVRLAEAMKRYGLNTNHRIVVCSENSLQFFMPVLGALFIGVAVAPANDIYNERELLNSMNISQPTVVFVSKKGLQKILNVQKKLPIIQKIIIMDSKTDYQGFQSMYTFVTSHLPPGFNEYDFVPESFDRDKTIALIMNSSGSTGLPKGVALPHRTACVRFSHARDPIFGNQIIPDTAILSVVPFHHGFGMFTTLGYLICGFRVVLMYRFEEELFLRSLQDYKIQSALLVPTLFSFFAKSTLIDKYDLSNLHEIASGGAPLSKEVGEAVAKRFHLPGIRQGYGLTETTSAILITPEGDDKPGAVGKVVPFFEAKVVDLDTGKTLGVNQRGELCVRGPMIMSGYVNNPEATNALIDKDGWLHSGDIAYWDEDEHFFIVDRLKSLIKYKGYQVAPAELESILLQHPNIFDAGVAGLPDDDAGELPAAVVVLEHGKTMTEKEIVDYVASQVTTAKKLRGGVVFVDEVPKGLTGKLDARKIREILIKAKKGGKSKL
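Purified P. pyralis luciferase (10nM final) with 10uM D-luciferin and 10uM ATP (Km levels) in 50mM Tris acetate pH 7.5, 10mM Mg acetate, 0.01% Tween-20, 0.05% BSA; qHTS 6-point titration, ~60 µM downward; luminescence read.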
SMN2 splice enh = qHTS Assay for Enhancers of SMN2 Splice Variant Expression. HEK293 SMN2-luciferase splicing reporter, luminescence, 30-36 h. Potency, µM (doses to about 46.1 µM), for inactives: top-dose activity change, positive = activation, usual class: activators. actives 2.8% (n = 210,000). AID 1458, 2008; also: % of control where 0% means no effect; nearly all actives have a fitted effect of over 55% in size
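HEK293 cells carry an SMN2 minigene-luciferase reporter in which exon 7 inclusion puts luciferase in frame. Cells were seeded at 2000 cells/well, attached for 10-12 hours, then exposed to compounds for 30-36 hours at 37C before ONE-Glo luminescence.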
* = called active by the depositor; ? = inconclusive; / = no result shown; [ ] = remark or other dose. This is a sample that favours compounds with a hit; in the whole collection about 7.3% have one here. Calls follow the shape of the dose curve; as a rule, active = well fitted curve in the direction sought with a large enough effect; inconclusive = small, poorly fitted or top-dose-only effect, or another doubt; inactive = no such curve, though single readings can be large; an effect the other way counts as inactive or inconclusive. Potency is read from the fitted curve at half-maximal effect.

SMILES | ELG1 genotoxic | p53 reactivator | Rab9 prom act | NPC1 prom act | FLuc modulator | SMN2 splice enh
CN(C(=O)C1=CC(c2ccc3c(c2)OCO3)=NS(=O)(=O)N1C)c1ccccc1 | / | / | / | / | -6% | /
COCc1cc(C)nc2sc(C(=O)Nc3nccs3)c(N)c12 | 19% | 4% | ? | ? | 17µM* | 12%
CN(C)CCN(C(=O)c1ccc2c(c1)CCCC2)c1nc2c(F)cccc2s1 | ? | 14% | 6% | 2% | 11µM* | /
O=S(=O)(Nc1ccc(-c2cn3ccccc3n2)cc1)c1ccccc1 | ? | 6% | 23% | 25% | 13µM* | /
CCS(=O)(=O)N1Cc2ccccc2CC1C(=O)Nc1ccc(C)cc1 (centres undefined) | ? | 21% | 12% | 0% | ? | 9%
O=C1c2ccccc2C(=O)C1(CO)c1ccccc1 | -8% | 11% | ? | 26% | 15µM* | 166%
COc1ccc(-c2nc3ccccc3s2)cc1NC(=O)c1ccccc1F | / | / | / | / | 0% | 2%
O=C(Cc1ccccc1)NC(=S)Nc1ccc2oc(-c3ccccc3F)nc2c1 | 15% | ? | ? | ? | 13µM* | ?
O=C1/C(=C\c2ccc3c(c2)OCO3)CCC/C1=C/c1ccc2c(c1)OCO2 | 1% | ? | 0% | -3% | ? | -11%
Cc1ccc(CNc2nc(C)cs2)cc1 | 1µM* | ? | 1.1µM* | 2µM* | 6µM* | /
CCC1(c2ccc(Cl)cc2)NC(=S)N(c2ccc(C)cc2)N1 (centres undefined) | ? | ? | 19% | 7% | 17µM* | -55%
Cc1cc(Cl)ccc1NC(=O)CCS(=O)(=O)c1ccc2c(c1)CC(C)N2C(=O)C1CC1 (centres undefined) | / | / | / | / | -1% | /
CCOC(=O)c1c(-c2ccc(C)cc2)csc1NC(=O)c1cc(=O)c2cc(C)cc(C)c2o1 | / | / | / | / | 5% | /
Cc1cc(C)cc(-n2c(C)cc(C(=O)C(=O)Nc3nnc(C)s3)c2C)c1 | / | / | / | / | -5% | /
CC1(C)[C@@H]2CC[C@]1(CC(=O)O)[C@H](Cl)C2 | / | / | / | / | / | 13%[9.22 µM]
CN(C)S(=O)(=O)Oc1cccc(C(=O)Nc2ccc(Cl)c(Cl)c2)c1 | 16% | ? | 2µM* | 3.5µM* | 4.8µM* | 6%
c1ccc(-c2ccc3[nH]ccc3c2)cc1 | ? | 19% | -2% | ? | ? | /
CCCCCOP(=O)(OCCCCC)C1(NS(=O)(=O)c2ccccc2)C=CC(=O)c2ccccc21 (centres undefined) | 0% | -36% | 22% | -3% | -1% | /
COc1ccc(C(=O)OCc2cc(=O)n3nc(-c4cccs4)sc3n2)cc1 | / | / | / | / | -1% | /
COc1cc(/C=C2/C(=O)N(c3ccc(C)c(C)c3)N=C2C)cc([N+](=O)[O-])c1O | 0% | / | 3% | -6% | 17µM* | /
O=C(O)c1ccc(N2C(=O)CC(N3C(=O)/C(=C/c4ccc(Cl)cc4)SC3=S)C2=O)cc1 (centres undefined) | -2% | 2% | 1% | -1% | 17µM* | /
Oc1ccc(/C=N/NC(=S)Nc2cccnc2)c(O)c1 | ? | ? | -18% | -2% | 21µM* | -92%
COc1ccc(C2C(C(=O)c3ccco3)=C(O)C(=O)N2CC2CCCO2)c(OC)c1 (centres undefined) | 1% | -5% | -5% | -1% | 0% | /
COCCCN1C(=O)c2ccc(C(=O)Nc3ccccc3OC)cc2C1=O | 3% | 3% | -1% | -2% | -11% | 20%
O=C(N/N=C/c1ccccc1F)NC1CCCCC1 | ? | ? | 2.8µM* | ? | 24µM* | ?
SMILES | ELG1 genotoxic | p53 reactivator | Rab9 prom act | NPC1 prom act | FLuc modulator | SMN2 splice enh
CCC(=O)Nc1cccc(NC(=O)c2ccc3c(c2)OCCO3)c1 | 7% | 10% | ? | ? | 17µM* | 13µM*
COc1cccc(Cn2c(=O)n(-c3cccc(Cl)c3)c(=O)c3c4c(sc32)CN(C(C)=O)CC4)c1 | / | / | / | / | 2% | 9%
O[C@@H](c1cc(C(F)(F)F)nc2c(Cl)cc(Cl)cc12)C1CCCCN1 (some centres undefined) | / | / | / | / | / | -1%[9.22 µM]
O=C(Nc1ccccc1)c1cccc(N2CCCS2(=O)=O)c1 | / | / | / | / | -16% | /
COc1ccc(/C=C2\SC(=S)N(CCC(=O)NCCCn3ccnc3)C2=O)cc1 | 0% | 7% | -7% | 1% | 19µM* | /
CC(C)N=c1scc(-c2ccco2)n1/N=C/c1ccc(O)c(O)c1 | ? | 23% | -19% | 3% | 9.5µM* | ?
CCCN(c1ccccc1CC)S(=O)(=O)c1ccc2c(c1)CC(C)N2C(=O)C1CC1 (centres undefined) | / | / | / | / | -9% | /
Cc1ccc(/C=C/C(=O)NCc2cccs2)c(C)c1 | ? | 6% | 2.8µM* | ? | 6.7µM* | /
CCOC(=O)Cc1csc(NC(=O)/C=C/c2ccc(Br)o2)n1 | -8% | 5% | 0% | 1% | 6.7µM* | /
CC1=N/C(=C\c2ccc(OC(C)C)cc2)C(=O)N1c1ccc(C(=O)O)cc1 | 6% | 7% | -4% | 0% | 12µM* | -9%
CCn1c(C)cc(/C=C2\NC(=O)N(CC(=O)Nc3ccc(F)cc3)C2=O)c1C | 13% | 11% | -7% | 7% | -4% | 15%
COC(=O)c1ccc(COc2ccc(-c3nnn(CC(=O)NC(C)(C)C)n3)cc2)cc1 | ? | 10% | -9% | -2% | 1% | 14µM*
O=C(N/N=C/c1ccccc1C(F)(F)F)c1ccc2nc[nH]c2c1 | 12% | 27% | ? | ? | ? | /
COc1cccc(C2C(C(=O)Nc3ccc(C)cc3C)=C(C)Nc3c(C(=O)Nc4cccc(C)c4)cnn32)c1OC (centres undefined) | / | / | / | / | 3% | /
COC(=O)c1ccc(CSc2nc(N)cc(N)n2)cc1 | 15µM* | 5% | 30% | 26% | ? | 7%
C=CCn1c(SCC(=O)O)nnc1-c1ccc(C(C)(C)C)cc1 | -2% | -4% | 5% | -4% | 17µM* | -2%
O=C(c1cc(-c2ccc(Cl)cc2)on1)N1CCCC1 | 2.9µM* | ? | 0.45µM* | 0.56µM* | 2.1µM* | /
COc1ccc2c(c1)CC/C(=C\c1ccc(OC)c(Cn3nc(C)cc3C)c1)C2=O | -21% | 0% | -4% | -4% | ? | -15%
O=C(OCC(=O)N1CCCCCC1)c1cccs1 | ? | ? | ? | ? | 13µM* | ?
Cc1noc(/C=C/c2cccs2)c1S(=O)(=O)N1CCC(C(=O)NCc2ccccc2Cl)CC1 | / | / | / | / | 0% | -6%
Cc1cc(C(=O)N(C)CC(=O)Nc2ccc(Cl)c(C(F)(F)F)c2)no1 | 2% | -4% | -1% | 1% | 7% | /
CC(=O)c1c(C)[nH]c(C(=O)Nc2cccc(S(=O)(=O)N3CCOCC3)c2)c1C | ? | -9% | 1% | -2% | -3% | 8.9µM*

From PubChem BioAssay
